{"source": "paper PMC4336329", "about": "(PLoS ONE, 2015)", "note": "Screen size: about 310,000 compounds; about 14,000 (4.5%) showed an effect of 50% or more. The effect is printed as a negative number. For the sample, strong results were picked, then their nearest neighbours and some compounds at random.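 Also: peak tail current of the secondary pulse compared with the same well before compound.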"}
{"biological_target": "human ether-à-go-go-related gene (hERG) potassium channel (human, UniProt Q12809)", "sequence (Q12809 whole entry, looked up)": "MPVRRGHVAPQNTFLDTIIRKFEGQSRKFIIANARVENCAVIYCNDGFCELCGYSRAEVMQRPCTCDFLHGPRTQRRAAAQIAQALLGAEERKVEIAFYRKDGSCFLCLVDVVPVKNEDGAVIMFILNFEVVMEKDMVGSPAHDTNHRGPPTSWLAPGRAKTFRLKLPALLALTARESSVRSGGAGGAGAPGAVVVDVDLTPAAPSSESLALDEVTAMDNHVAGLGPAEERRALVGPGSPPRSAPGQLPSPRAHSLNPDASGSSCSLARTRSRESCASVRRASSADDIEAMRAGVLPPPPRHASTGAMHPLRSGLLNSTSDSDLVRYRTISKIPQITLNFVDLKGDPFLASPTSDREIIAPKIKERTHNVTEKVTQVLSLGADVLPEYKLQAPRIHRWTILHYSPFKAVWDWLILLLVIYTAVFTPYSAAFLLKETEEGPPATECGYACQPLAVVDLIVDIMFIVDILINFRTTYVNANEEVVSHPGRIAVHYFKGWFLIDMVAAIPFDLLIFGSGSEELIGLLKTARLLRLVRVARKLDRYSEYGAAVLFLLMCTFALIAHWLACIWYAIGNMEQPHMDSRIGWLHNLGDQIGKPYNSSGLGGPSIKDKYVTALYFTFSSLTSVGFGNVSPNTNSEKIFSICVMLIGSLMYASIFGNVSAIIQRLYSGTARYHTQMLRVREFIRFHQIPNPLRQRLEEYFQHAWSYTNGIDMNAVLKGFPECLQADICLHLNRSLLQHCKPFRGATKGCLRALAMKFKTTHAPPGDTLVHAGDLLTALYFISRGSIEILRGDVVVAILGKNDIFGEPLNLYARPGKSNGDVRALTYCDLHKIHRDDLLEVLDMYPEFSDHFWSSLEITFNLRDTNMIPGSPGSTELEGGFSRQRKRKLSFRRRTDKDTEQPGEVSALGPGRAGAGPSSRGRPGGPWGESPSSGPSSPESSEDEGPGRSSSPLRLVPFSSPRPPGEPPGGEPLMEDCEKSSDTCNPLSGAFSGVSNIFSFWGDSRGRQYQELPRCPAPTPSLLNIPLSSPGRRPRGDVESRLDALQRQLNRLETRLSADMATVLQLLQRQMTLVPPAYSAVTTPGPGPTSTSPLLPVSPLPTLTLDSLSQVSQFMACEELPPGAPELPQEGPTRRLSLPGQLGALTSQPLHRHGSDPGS", "test": "primary screen, population patch clamp on CHO cells stably expressing hERG; higher = less effect of the substance", "units": {"hERG current change (%, negative = inhibition) at 10uM": "%"}}
{"smiles": "CN(C)S(=O)(=O)c1ccc(C(=O)N2CC(=O)Nc3ccc(F)cc3C2c2ccc(F)cc2)cc1", "note": "(stereo not shown)", "hERG current change (%, negative = inhibition) at 10uM": -21}
{"smiles": "Cc1nn2c(N3CCOCC3)c3c(nc2c1-c1ccccc1)CCCC3", "hERG current change (%, negative = inhibition) at 10uM": -14.8}
{"smiles": "c1cnc2c(SCc3ccc(-c4nnco4)cc3)cccc2c1", "hERG current change (%, negative = inhibition) at 10uM": 1.45}
{"smiles": "COc1ccc(-n2nc3c(c2NC(=O)c2cc(Br)ccc2Cl)CS(=O)C3)cc1", "note": "(stereo not shown)", "hERG current change (%, negative = inhibition) at 10uM": -43.4}
{"smiles": "COc1ccc(N2CCN(C(=O)CNC(=O)Cc3ccccc3)CC2)cc1", "hERG current change (%, negative = inhibition) at 10uM": -13.3}
{"smiles": "CCOC(=O)C1CCCN(S(=O)(=O)c2ccc3c4c(cccc24)C(=O)N3CC)C1", "note": "(stereo not shown)", "hERG current change (%, negative = inhibition) at 10uM": -63.5}
{"smiles": "CC(=O)c1c(O)cc(C)n(Nc2nc(C)cc(C)n2)c1=O", "hERG current change (%, negative = inhibition) at 10uM": 1.83}
{"smiles": "CN(C)CCN(CC1CCCN(Cc2ccccc2F)C1)C(=O)c1ccc(Cl)cc1", "note": "(stereo not shown)", "hERG current change (%, negative = inhibition) at 10uM": -14}
{"smiles": "O=C(CN1CCN(Cc2ccccc2)CC1)N=Nc1c(O)[nH]c2ccccc12", "hERG current change (%, negative = inhibition) at 10uM": -65}
{"smiles": "COc1ccc(S(=O)(=O)n2nc(-c3cc(OC)c(OC)c(OC)c3)cc2N)cc1OC", "hERG current change (%, negative = inhibition) at 10uM": -2.63}
{"smiles": "Cc1ccc(Cn2nnc3c(=O)[nH]c(C4CCN(C(=O)c5cccs5)CC4)nc32)cc1", "hERG current change (%, negative = inhibition) at 10uM": -33}
{"smiles": "Oc1ccc2ccccc2c1CN1CCN(C/C=C/c2ccccc2)CC1", "hERG current change (%, negative = inhibition) at 10uM": 14}
{"smiles": "O=C(N/C(=C\\c1ccc(Br)cc1)C(=O)N1CCOCC1)c1ccco1", "hERG current change (%, negative = inhibition) at 10uM": -41}
{"smiles": "COc1ccc(OCC(=O)OCC(=O)NCc2ccco2)cc1", "hERG current change (%, negative = inhibition) at 10uM": -4.81}
{"smiles": "CC(C)C(c1nnnn1Cc1ccco1)N1CCN(C2CCCC2)CC1.Cl", "note": "(stereo not shown)", "hERG current change (%, negative = inhibition) at 10uM": -3.68}
{"smiles": "Cc1cccc(N2CCN(Cc3nc(-c4cccc(Cl)c4)oc3C)CC2)n1", "hERG current change (%, negative = inhibition) at 10uM": -21}
{"smiles": "Cc1ccc(S(=O)(=O)N(C(=O)c2ccncc2)c2ccc(OC(=O)c3ccncc3)cc2)c(C)c1", "hERG current change (%, negative = inhibition) at 10uM": -0.914}
{"smiles": "O=C(NCCCN1CCc2ccccc2C1)C1CCN(S(=O)(=O)N2CCCC2)CC1", "hERG current change (%, negative = inhibition) at 10uM": -2.78}
{"smiles": "Cc1cccn2c(CN3CCCC(c4ccccc4)C3)c(C(=O)N3CCOCC3)nc12", "note": "(stereo not shown)", "hERG current change (%, negative = inhibition) at 10uM": -68.7}
{"smiles": "COC(=O)N1C(=O)[C@](c2ccc(Cl)cc2)(C(C)C)N1C(=O)OC", "hERG current change (%, negative = inhibition) at 10uM": 7.07}
{"smiles": "CC(=O)N1CCN(S(=O)(=O)c2ccc3c(c2)OCCO3)CC1", "hERG current change (%, negative = inhibition) at 10uM": 10.5}
{"smiles": "Cc1ccccc1C(=O)NC(=S)Nc1ccccc1[N+](=O)[O-]", "hERG current change (%, negative = inhibition) at 10uM": 18.1}
{"smiles": "CCN(CC(=O)Nc1ccc(OC(F)F)cc1)C1CCCCC1", "hERG current change (%, negative = inhibition) at 10uM": -73.5}
{"smiles": "Cc1nn(-c2ccccc2)c2nc(=O)n(-c3ccccc3)cc12", "hERG current change (%, negative = inhibition) at 10uM": -10.9}
{"smiles": "O=C(CSc1ncn[nH]1)Nc1ccc(S(=O)(=O)N2CCCC2)cc1", "hERG current change (%, negative = inhibition) at 10uM": 14.5}
{"smiles": "CCCn1c(=N)n(CC(O)COc2cccc(C)c2)c2ccccc21.Cl", "note": "(stereo not shown)", "hERG current change (%, negative = inhibition) at 10uM": -71.3}
{"smiles": "CN1CCc2c(c3ccccc3n2C)C1.Cl", "hERG current change (%, negative = inhibition) at 10uM": 11.4}
{"smiles": "CN(CC(=O)Nc1ccccc1Cl)C(=O)CN1C(=O)NC(c2ccccc2)(c2ccccc2)C1=O", "hERG current change (%, negative = inhibition) at 10uM": -66.8}
{"smiles": "O=C(Cn1ncc2c(=O)oc3ccccc3c21)N1CCC(N2CCCCC2)CC1", "hERG current change (%, negative = inhibition) at 10uM": -5}
{"smiles": "Cc1ccc(S(=O)(=O)N2CCN(Cc3cc(=O)n4ccccc4n3)CC2)cc1C", "hERG current change (%, negative = inhibition) at 10uM": -40.5}
{"smiles": "COc1ccc(NC(=O)CCCCCN2C(=O)CCC2=O)cc1Cl", "hERG current change (%, negative = inhibition) at 10uM": -2.22}
{"smiles": "Cc1ccc(-c2cc(-c3cccs3)[nH]n2)c(O)c1", "hERG current change (%, negative = inhibition) at 10uM": 1.75}
{"smiles": "CCOCCCNC(=O)C(C)NS(=O)(=O)c1ccc(C)cc1", "note": "(stereo not shown)", "hERG current change (%, negative = inhibition) at 10uM": 4.29}
{"smiles": "O=C(CSc1nnc(-c2ccccn2)n1Cc1ccco1)c1ccccc1", "hERG current change (%, negative = inhibition) at 10uM": -42.5}
{"smiles": "Cn1c(N)c(N=Nc2ccc(S(N)(=O)=O)cc2)c(=O)n(C)c1=O", "hERG current change (%, negative = inhibition) at 10uM": 27.6}
{"smiles": "CCc1ccc2[nH]c(=O)c(CN(CCN(C)C)C(=S)NCc3ccco3)cc2c1", "hERG current change (%, negative = inhibition) at 10uM": -52}
{"smiles": "Cc1ccc(C)c(S(=O)(=O)N2CCN(C(=O)CCC(=O)NCc3ccc(Cl)cc3)CC2)c1", "hERG current change (%, negative = inhibition) at 10uM": -65.1}
{"smiles": "Cc1ccc(C(CNC(=O)c2ccc(Br)o2)N2CCN(C)CC2)cc1", "note": "(stereo not shown)", "hERG current change (%, negative = inhibition) at 10uM": -60.4}
{"smiles": "COc1ccc(CSc2ccc(-c3nc4ccccn4c3NCc3ccccc3)cc2OC)cc1.O=C(O)C(F)(F)F", "hERG current change (%, negative = inhibition) at 10uM": 8.68}
{"smiles": "COc1ccc(/C(N)=N/OC(=O)Cc2ccc(C)cc2)cc1", "hERG current change (%, negative = inhibition) at 10uM": 9.68}
{"smiles": "FC(F)(F)c1cccc(-c2nnc3ccc(C(F)(F)F)cn23)c1", "hERG current change (%, negative = inhibition) at 10uM": -65.2}
{"smiles": "c1ccc(OCCCCN2CCOCC2)cc1", "hERG current change (%, negative = inhibition) at 10uM": -14.5}
{"smiles": "CCC(C)NC(=O)CSC1=Nc2ccccc2C2=NC(CC(=O)NCc3ccccc3)C(=O)N12", "note": "(stereo not shown)", "hERG current change (%, negative = inhibition) at 10uM": -0.668}
